Test results taken from ChEMBL document CHEMBL4513216, “Probing the Open Global Health Chemical Diversity Library for Multistage-Active Starting Points for Next-Generation Antimalarials” (ACS Infect Dis, 2020).
Screen size: about 69,000 compounds; about 8,600 (12%) showed an effect of 50% or more. This excerpt belongs to a sample that is enriched for strong results.

The compounds below were run on Plasmodium berghei (assay: Screen against P. berghei liver stage (PbLuc), transformed with Luciferase, at 10uM). Details: tested at 10 uM.
Format: functional, HepG2
COCCNC(=O)c1cc(C(C)C)nc(N2CCCC2)n1 was tested, and the INHIBITION was 16.8%. With O=C(c1sccc1-n1cnnn1)N1CCC2(CCCCC2)CC1 the INHIBITION was 28.1%. In the case of COC(=O)c1ccoc1CN(C)Cc1cc(OC)c(OC)cc1C, the INHIBITION is reported as 7.43%. With Cc1cc(C)n(Cc2cccc(C(=O)NCCSCC(C)(C)O)c2)n1 the INHIBITION was 0.426%. For CNC(=O)[C@@H](c1ccccc1OC)N1CCC[C@H]1C(=O)N1CC[C@@H](O)C1, the INHIBITION was -63.5%. Work on Cc1cc(N2C[C@H](NC(=O)C3(C#N)CCOCC3)[C@@H](C(C)C)C2)ccn1 yielded an INHIBITION of 30.7%. CCn1cnnc1C1CCN(C(=O)c2ccnc(N(C)C)c2)CC1 was tested, and the INHIBITION was 31.6%. In the case of O=C(N1CCCC1)N1CCC(Nc2ccncn2)CC1, the INHIBITION is reported as 34.1%. Compound COCc1ncc(CN2CCC(Oc3ccccc3C)CC2)cn1 has an INHIBITION of 26.8%. In the case of COC(=O)CN(C)Cc1cc(Br)cs1, the INHIBITION is reported as 53.2%. Compound Cc1nn(C)cc1NC(=O)CN1CCN(C2CCCC2)C(=O)C1 has an INHIBITION of 19.35%. Work on O=C(CCC(F)(F)F)N1CCN(Cc2ccncc2)[C@@H]2CS(=O)(=O)C[C@@H]21 yielded an INHIBITION of 42.1%. With OC1(CNC2CCN(c3ccccn3)CC2)CCc2ccccc21 (configuration not stated) the INHIBITION was 7.31%. For COc1ccc(COCC(O)CNC(=O)c2ccc(C)c(F)c2)cc1 (configuration not stated), the INHIBITION was 52.3%. CNC(=O)NC(=O)CSC(C)c1ccccc1F (configuration not stated) was tested, and the INHIBITION was 55%. Work on CN(C)CC1COCCN1C(=O)C1(c2cccs2)CCCC1 (configuration not stated) yielded an INHIBITION of 36.2%. Compound Cc1nn(C)cc1C(=O)N1C[C@@H]2CC[C@H]1CN(S(=O)(=O)N(C)C)C2 has an INHIBITION of -109%. CCCn1cc(-c2cc(-c3cc(CC)n[nH]3)c(C#N)c(N)n2)c(C)n1 was tested, and the INHIBITION was 64.5%. O=C(NCC1(Sc2ccccc2)CC1)c1c[nH]nn1 gave an INHIBITION of 20.8%. With COC(=O)Cn1c(C)cc(=O)c2cc(F)ccc21 the INHIBITION was 71.3%. CN([C@@H]1CC[C@@H](N2CCOCC2)[C@@H]1O)S(=O)(=O)c1ccccc1 gave an INHIBITION of 3%. With Fc1cccnc1Oc1cc(F)c(CN2CCCC2)c(Cl)c1 the INHIBITION was 60.9%. In the case of CN(C)CCNC(=O)c1nc2c(o1)CN(C(=O)c1cccnc1)C2, the INHIBITION is reported as -75.3%. In the case of Cc1nc(C)c(C(=O)N2C[C@@H](C(=O)O)[C@H](C3CC3)C2)s1, the INHIBITION is reported as 76.9%. Work on CCCc1csc(-c2ccc(S(C)(=O)=O)cc2)n1 yielded an INHIBITION of -39.1%. Cc1nc(C)c(CC(=O)NCc2ccc(F)cc2)s1 showed an INHIBITION of -2.39%. CCc1cc(CN(Cc2cccnc2)C2CN3CCC2CC3)on1 (configuration not stated) showed an INHIBITION of 28.5%. In the case of CCc1nc(N2CCC3(CCC(=O)N(CCCO)C3)CC2)no1, the INHIBITION is reported as 35.6%. CN(C)CCOCC1CN(Cc2ccsc2)Cc2ccnn2C1 (configuration not stated) was tested, and the INHIBITION was 11.4%. Work on Cc1nn(C)c(N(C)C)c1CNCc1cccnc1OC(C)C yielded an INHIBITION of 19.6%. Cc1noc(C)c1CN1C[C@@H]2COC[C@H](C(=O)N3CCOCC3)[C@@H]2C1 gave an INHIBITION of 13.6%. Compound CCc1nc(C)c(CN2CCOC(CCCC(C)C)C2)[nH]1 (configuration not stated) has an INHIBITION of 68.9%. In the case of Cc1ccc(C)c(-n2cc(CN3CCOCC3)c(-c3ccccc3)n2)c1, the INHIBITION is reported as 33.4%. In the case of O=C(c1cscn1)N1CCO[C@H]2[C@@H](Oc3ccccn3)CC[C@@H]21, the INHIBITION is reported as 63.8%. Compound CS(=O)(=O)NC[C@]12COC[C@H]1CN(C(=O)CC1CCCC1)C2 has an INHIBITION of 14%. Work on Cc1ccc(-n2nc(C)cc2N)nn1 yielded an INHIBITION of -24.2%. Compound CCc1nc(C)sc1CN1C[C@@H](C)[C@@](C)(O)C1 has an INHIBITION of 14.9%. CCC[C@H]1CN(S(=O)(=O)c2ccc(-c3c(C)noc3C)s2)C[C@@H]1N gave an INHIBITION of 72.6%. With Cc1ccnn1CCC(=O)N1CCCC1c1cc2cccnc2[nH]1 (configuration not stated) the INHIBITION was 6.26%. For Cc1c[nH]c(CN2CCC3(CCCN(Cc4ccc(F)c(F)c4)C3)C2)n1 (configuration not stated), the INHIBITION was 42.2%. For O=C(CSc1nc2n[nH]cc2c(=O)n1-c1ccccc1)N1CCOCC1, the INHIBITION was 13.9%. Work on Cc1cc(=O)n2nc(CNc3cc(Cl)ccc3C)nc2[nH]1 yielded an INHIBITION of 39.2%. O=C(c1cc(C2CC2)nc2onc(-c3ccccc3)c12)N1CC(O)C1 was tested, and the INHIBITION was 44.3%. For O=C(c1ccco1)N1CCOCC2(C1)CN(c1ccoc1)C(=O)CO2 (configuration not stated), the INHIBITION was -8.28%. Compound NC(=O)CN1CCN(C(=O)c2cc(Cl)cc3cccnc23)CC1 has an INHIBITION of 13.4%. Cc1nnc(Cn2cc(I)cc(C)c2=O)o1 gave an INHIBITION of 22.5%. In the case of O=C(COC1CCCCC1)N1CCCC(n2ccnc2)C1 (configuration not stated), the INHIBITION is reported as -29.8%. For Cc1nc(CNC(=O)Nc2c(C)n[nH]c2C)cs1, the INHIBITION was 19.9%. Work on COc1cccc(Cc2nc3c([nH]2)CC(C)(C)CNC3=O)c1OC yielded an INHIBITION of 55.5%. Compound O=C(C1CC1)N1C[C@H]2CCCN(S(=O)(=O)c3cccc(F)c3)[C@H]2C1 has an INHIBITION of 26.97%. COCC1COCCC12CCN(S(=O)(=O)c1ccccc1C)CC2 (configuration not stated) was tested, and the INHIBITION was 48.4%. For CC(C(N)=O)N1CCN(c2ncc(Br)cn2)CC1 (configuration not stated), the INHIBITION was 21.8%. CCOC(=O)N1CCN(c2nc(NCCO)c3ccccc3n2)CC1 was tested, and the INHIBITION was 6.54%. O=C(O)c1cccnc1CN1CCCCC1CCc1ccccn1 (configuration not stated) showed an INHIBITION of 37.6%. In the case of O=C(c1ccncc1)N1CC[C@@H]2[C@@H](CC1)OCCN2c1cccnc1, the INHIBITION is reported as 12.1%. Work on COCCN(C)C[C@@H]1CN(C(=O)NC2CCCCC2)C[C@@H]1CO yielded an INHIBITION of 50.2%. For COc1ccccc1OCC(=O)N1C[C@@H]2CN(C)CCO[C@@H]2C1, the INHIBITION was 55.6%. Work on CCc1ncc2c(n1)CN(C(=O)c1c(C)[nH]c3c1C(=O)CCC3)C2 yielded an INHIBITION of 61%. Compound CC(C)c1nnc2n1CCN(C(=O)c1ccc3c(c1)CCC3)C2 has an INHIBITION of -12.2%. CC(C)C(=O)N1CCC[C@]2(C(=O)N(C)C)CN(c3ccccn3)C[C@@H]2C1 gave an INHIBITION of -28%. With Cc1cc(CN(C)C(=O)C(c2ccccc2)N2CCSCC2)no1 (configuration not stated) the INHIBITION was 17.5%. O=C(N1CCOCC(O)C1)C1(c2ccc(Cl)cc2)CCC1 (configuration not stated) gave an INHIBITION of 0.0996%. O=c1c2cccnc2ccn1Cc1nccn1C1CC1 showed an INHIBITION of 14.9%. COc1ccc(CNc2n[nH]c(C)n2)cc1 gave an INHIBITION of 4.03%. For CC(C)(C)n1cc(NC(=O)C2CN(Cc3ccccc3)CCO2)cn1 (configuration not stated), the INHIBITION was -43.3%. With CCC[C@H]1CN(C(=O)Cn2ccccc2=O)C[C@@H]1NS(C)(=O)=O the INHIBITION was 20.6%. O=C1NCCN1CCNc1cc(-c2ccccc2)nc2ccnn12 was tested, and the INHIBITION was -39.2%. Compound Cn1nc(C2CCCN(Cc3cc(F)cc(F)c3)C2)c2nccnc21 (configuration not stated) has an INHIBITION of 36.4%. With CC(=O)N1CCN(CC(N)=O)CC(COc2ccccc2)C1 (configuration not stated) the INHIBITION was -17.7%. In the case of CCOc1ccc2oc(-c3cn(C)nc3C)c(O)c(=O)c2c1, the INHIBITION is reported as 25.9%. OC1CCN(C2CCN(Cc3cccc(Cn4cccn4)c3)CC2)CC1 gave an INHIBITION of 24.9%. Cc1cnn(CCNCC(=O)NCCOc2ccc(Cl)cc2)c1 showed an INHIBITION of -0.96%. With CNc1cc2c(nn1)CCN(C(=O)c1ccc3c(c1)CCC3)C2 the INHIBITION was 27.4%. With CCn1c2c(ccc1=O)CC(NCc1cnn(C)c1)CC2 (configuration not stated) the INHIBITION was 12.2%. In the case of CCN1CC2(CC1=O)CN(C(C)=O)CCN(C(=O)NC(C)C)C2 (configuration not stated), the INHIBITION is reported as -17.2%. With Cn1ccnc1-c1cn(CCc2nnc(N)s2)nn1 the INHIBITION was 40.2%. FC(F)(F)c1ccnc(N2C[C@H]3CCN(c4cccnc4)C[C@H]3C2)n1 showed an INHIBITION of 5.96%.
